The list is not random: actives were taken first. Their share in the collection is about 1%.
IP6K1 inh – Primary qHTS assay for small molecule inhibitors of Inositol hexaphosphate kinase 1 (IP6K1). Inositol hexakisphosphate kinase 1 (Homo sapiens), Q92551. IP6K1 kinase, ADP-Glo luminescence, 2 h; stronger effect = lower value. activity change, % (series mostly up to about 58 µM). 0.81% of 140,000 active; in the data active = activity change below about -25%
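ADP-Glo luminescence measures ADP made by human IP6K1 during a 2 h RT reaction with ATP/IP6 (mix at 1.3 mM/130 uM); top library doses 57.5 and 19.1 uM final.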
GPT2 inhibitor – Primary qHTS assay for inhibitors of Glutamate pyruvate transaminase 2 (GPT2); Potency, µM (doses to about 57.7 µM), inactives show at the highest dose activity change, negative = inhibition, actives largely listed as inhibitors; 0.25% of 100,000 active; Alanine aminotransferase 2 (Homo sapiens), Q8TD30; Recombinant GPT2, coupled pyruvate oxidase/HRP Amplex Red fluorescence; note: potency is the fitted concentration of half-maximal effect; nearly all actives have a fitted effect of over 60% in size
Target sequence (Q8TD30 whole entry, looked up): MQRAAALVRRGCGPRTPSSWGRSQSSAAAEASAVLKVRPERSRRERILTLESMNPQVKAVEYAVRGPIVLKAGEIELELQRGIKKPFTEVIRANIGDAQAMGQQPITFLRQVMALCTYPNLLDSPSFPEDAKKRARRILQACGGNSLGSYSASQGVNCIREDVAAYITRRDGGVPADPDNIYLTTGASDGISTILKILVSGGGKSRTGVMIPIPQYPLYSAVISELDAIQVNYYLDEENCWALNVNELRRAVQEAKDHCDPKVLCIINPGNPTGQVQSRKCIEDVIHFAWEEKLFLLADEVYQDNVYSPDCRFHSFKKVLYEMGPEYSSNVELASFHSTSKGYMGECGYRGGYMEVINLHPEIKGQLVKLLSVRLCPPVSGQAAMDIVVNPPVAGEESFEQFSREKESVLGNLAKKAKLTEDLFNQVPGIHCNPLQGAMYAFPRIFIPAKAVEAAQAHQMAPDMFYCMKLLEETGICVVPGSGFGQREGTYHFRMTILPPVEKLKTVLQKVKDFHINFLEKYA
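Recombinant GPT2 (10ng/uL) with 250uM a-KG and 2mM L-alanine, 30 min at room temperature, in HEPES pH 7.5 buffer. Pyruvate detected by pyruvate oxidase/HRP/Amplex Red fluorescence after 30 min in the dark; AOA (50uM) as positive control.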
HEK293 viab – GF-AFC viability counterscreen for inhibitors of alpha-synuclein gene (SNCA) expression | HEK-293-SNCA-luc viability, GF-AFC fluorescence, 24 h | Potency, µM (series often up to 57.1 µM), for inactives: at the top dose activity change, negative = cytotoxicity, actives largely listed as cytotoxic | 0.12% of 150,000 active | AID 1671193, 2021;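 note: potency is the fitted concentration of half-maximal effect; 0% = DMSO-treated cells and -100% = medium-only wells without cells; nearly all actives have a fitted effect of over 30% in size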
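HEK-293-SNCA-luc cells (1500/well) plated 24 h, then exposed 24 h to a dilution series; GF-AFC added 30 min at 37C, fluorescence 405/540 nm; normalised to medium-only and DMSO wells, Hill fit.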
SNCA expr inh – Primary qHTS assay for inhibitors of alpha-synuclein gene (SNCA) expression; HEK-293 SNCA-luciferase knock-in, luminescence, 24 h; Potency, µM (doses to about 57.2 µM), for inactives: top-dose activity change, negative = inhibition, usual class: inhibitors; 0.17% of 140,000 active;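 note: potency is the fitted concentration of half-maximal effect; plate controls were DMSO cells for no effect and cell-free wells for full effect; nearly all actives have a fitted effect of over 45% in size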
IP6K1 conf – Confirmatory qHTS assay for small molecule inhibitors of Inositol hexaphosphate kinase 1 (IP6K1); Potency, µM (series often up to 49 µM), without a hit: at the highest dose activity change, negative = inhibition, usual class: inhibitors; AID 1645852, 2021; recombinant IP6K1 kinase, ADP-Glo luminescence, 2 h; shares compounds with IP6K1 inh; 13% of 1,200 active; note: potency is the fitted concentration of half-maximal effect; nearly all actives have a fitted effect of over 65% in size
* hit, by the source's call; i = inactive; ? = inconclusive; · = no result given; ! = a repeat was not active; [ ] = another dose, or the depositor's remark. Unless noted, calls come from the whole dose curve; as a rule, active = well fitted curve in the direction sought with a large enough effect; inconclusive = small, poorly fitted or top-dose-only effect, or another doubt; inactive = no such curve, though single readings can be large; an effect the other way counts as inactive or inconclusive. Unless noted, % is set by controls: 0 for no effect and ±100 for the full control effect.

SMILES | IP6K1 inh | GPT2 inhibitor | HEK293 viab | SNCA expr inh | IP6K1 conf
CC(=O)Oc1c(-c2ccc(NC(=O)c3ccco3)cc2)c(-c2cccc(F)c2)nn1-c1ccc(C)cc1 | 16 | 28µM* | 0% | 6% | ·
Cn1nc(-c2ccc(C(F)(F)F)cc2)nc2c(=O)n(C)c(=O)nc1-2 | -41* | ? | ? | · | ?
CC(C)OC(=O)N(C)Cc1cccc(N2CCN(C(=O)c3c(Cl)cccc3Cl)CC2)c1F | -13 | · | · | · | ·
COc1ccc(F)cc1-c1ccc(CN2CCCCC2C(=O)N2CCOCC2)cc1 (centres undefined) | -5 | · | · | · | ·
CCCC(=O)NCc1cc2c(nc1OC)CN(C1CCCC1)C2=O | -1 | -1% | 2% | 5% | ·
Cc1nc2cc(-c3cccc(F)c3)nn2c(C)c1CCC(=O)NCCc1ccccc1 | -8 | · | -1% | 13% | ·
Cc1cc(C)n2nc(C(=O)N3CCC(Cc4cccc(C(N)=O)c4)C3)nc2n1 (centres undefined) | 12 | 2% | -1% | -7% | ·
CCN1CCC2(CCC1=O)CN(Cc1noc(CC(C)C)n1)CCN2C (centres undefined) | -5 | i | 7% | -14% | ·
CC(Oc1ccccc1)C(=O)OCc1cc(=O)n2nc(C(C)C)sc2n1 (centres undefined) | -30* | · | 0% | 20% | -9%
NC(=O)CSc1oc(-c2ccco2)nc1S(=O)(=O)c1ccc(Br)cc1 | -33* | · | 6% | -15% | ?
Cc1cccc(-c2cnc3[nH]cc(CC(N)=O)c3c2)c1 | -32* | i | 3%[87.6 µM] | 3%[87.6 µM] | ?
COc1ccc(-c2ccc(C(=O)N(C)c3ccccc3)cc2)nn1 | -17 | · | · | · | ?
Cc1ccc(CS(=O)(=O)c2ncc(Cl)c(C(=O)Nc3nc4ccc(F)cc4s3)n2)cc1 | -28* | · | 9% | ? | -15%
COc1ccc(NC(=O)Nc2cccc(-c3ccc(N4CCOCC4)nn3)c2)cc1 | -8 | i | -12% | -26% | ·
CN1Cc2ncnc(NCCc3ccc(F)cc3)c2CN(c2ccc(Cl)cc2)C1=O | -29* | i | -26% | ? | -7%
CCC(C(=O)N1CCN(c2cc(Cl)ccc2C)CC1)n1nc(C)n2c(cc3occc32)c1=O (centres undefined) | -26* | · | -37% | -13% | 2%
Cn1ncc2c(C(=O)N3CCN(Cc4ccccc4)CC3)cc(-c3cccc(F)c3)nc21 | 10 | · | · | · | ·
CCC(C)(C)C(=O)NCc1cc2c(nc1OC)CN(C1CCCC1)C2=O | -30* | ? | -6% | -3% | 9%
CCc1ccccc1N(CC)C(=O)c1cc2c(s1)-c1ccccc1SC2 | -26* | · | 9% | 18% | -6%
O=C(c1ccc(C(F)(F)F)cc1)N1CCCC2(C1)C(=NC1CCCC1)NC(=O)N2c1cc(F)cc(F)c1 (centres undefined) | -2 | i | -1% | -18% | ·
COc1cccc(-c2cc(C(=O)NCc3ccccc3Cl)c3cnn(C)c3n2)c1 | 5 | · | · | · | ·
CCOCCCNC(=O)c1cc(-c2cccc(F)c2)nc2c1cnn2C | 1 | · | · | · | ·
CSc1ccc(/C=C/c2nc3ccccc3n2S(=O)(=O)c2ccc(F)c(C)c2)cc1 | -39* | · | -6% | -84% | ?
O=C(c1ccc(-c2ncc3cnc(-c4cccc(F)c4)cn23)cc1)N1CC(O)C1 | -29* | i | 3%[87.6 µM] | 17%[87.6 µM] | -14%
COc1ccc(CC(=O)N2CC(N3C(=O)c4c(c(C)nn4-c4ccccc4)C3C)C2)cc1 (centres undefined) | 8 | · | · | · | ·
SMILES | IP6K1 inh | GPT2 inhibitor | HEK293 viab | SNCA expr inh | IP6K1 conf
COC(=O)c1ccccc1NC(=O)c1sc2nc(C)cc(C)c2c1NC(=O)c1ccccc1OC | -30* | · | 8% | -21% | 8%
O=C(O)CCn1cnc2onc(-c3ccccc3Cl)c2c1=O | -42* | · | 18% | 1% | -12%
CCCOc1ccc(C(=O)Nc2c(C(=O)c3ccc(C)cc3)oc3ccccc23)cc1 | 15 | · | 19% | 33% | ·
Cc1ccc(-c2cccc(CN3CCCC3C(=O)N3CCOCC3)c2)cc1Cl (centres undefined) | -12 | · | · | · | ·
CNC(=O)c1ccccc1Nc1nc(Nc2ccc(N3CCNCC3)cc2)ncc1Cl | -20 | -3% | -39% | · | ·
CCN(CC)CCn1c(-c2ccccc2)csc1=Nc1ccccc1 | -20 | · | -10% | ? | ·
CCC(=O)NCc1cc2c(nc1OC)CN(C1CCCC1)C2=O | -33* | 1%[11.5 µM] | 18% | 4% | -10%
O=C(NCc1cccs1)c1ccc2nnc(Cc3ccco3)n2c1 | -32*! | i | -4%[87.6 µM] | 24%[87.6 µM] | ?
O=C(c1ccc2c(c1)OCO2)N1CCc2nc(C3CC3)nc(-c3ccc(Cl)cc3)c2CC1 | -4 | i | -17% | -17% | ·
O=C(O)CCC(=O)OC[C@@H](NC(=O)C(Cl)Cl)[C@H](O)c1ccc([N+](=O)[O-])cc1 | 2 | ? | -19%[23.9 µM] | -10%[25.6 µM] | ·
O=C(NCc1ccccc1)c1ccc2nnc(Cc3ccco3)n2c1 | -14 | i | 6% | -1% | ·
O=C(NCc1cccc(C(F)(F)F)c1)c1ccc2nnc(Cc3ccco3)n2c1 | -30* | 2% | -6% | -6% | ?
Cc1cnc(C2CC2)n1CCNS(=O)(=O)c1ccccc1Cl | -4 | i | -10% | ? | ·
NC(=O)c1cccc(CN2CCCC23Cc2ccccc2N(C(=O)c2ccc(Cl)cc2)C3)c1 (centres undefined) | -14 | ? | -12% | -9% | ·
COc1ccc(CNC(=O)CSc2ncc3c(n2)-c2cc(Cl)ccc2N(Cc2ccccc2)S3(=O)=O)cc1 | -27* | · | 4% | 25% | 9%
O=C(Nc1cccc(-c2ccc(N3CCOCC3)nn2)c1)Nc1ccccc1F | -32* | i | -22% | -1% | ?
Cc1cccc(N(C)c2ccc3cc(S(=O)(=O)N4CCCC4)ccc3n2)c1 | 18 | · | 6% | -7% | ·
Cn1c(=O)c2c(-c3ccccc3)n(CCCO)cc2n(C)c1=O | 2 | · | -14% | 48% | ·
CCc1nn(CC(=O)N2CCN(c3cccc(C)c3C)CC2)c(=O)c2cc3sccc3n12 | -29* | · | 14% | -6% | -15%
